These results are taken from PubChem BioAssay AID2551 (National Center for Advancing Translational Sciences (NCATS), 2010).

Hit rate of the full screen: of about 310,000 compounds, about 17,000 (5.5%) were called active. About 11% were inconclusive and are not listed. Shown is part of a subset that was picked to be rich in actives. A number with no mark means an inactive call. Calls follow the shape of the dose curve; as a rule, active = well fitted inhibition curve with a large enough effect; inconclusive = small, poorly fitted or top-dose-only effect, or effect the other way; inactive = no such curve, though single readings can be large or run the other way. Where a SMILES comes first, the peptide text is derived from it. [ ]: non-standard residue; d: D form. The star is where a group is joined. ξ: configuration not given here. Cbz = O=C(OCc1ccccc1)*; ξL = CC(C)CC(N)C(=O)O; ξP = O=C(O)C1CCCN1
% is scaled to controls: 0 for no effect and ±100 for the full control effect; potency is read from the fitted curve at half-maximal effect.

Sequence of Nuclear receptor ROR-gamma (Mus musculus) (P51450 whole entry, looked up, the tested form may be a part): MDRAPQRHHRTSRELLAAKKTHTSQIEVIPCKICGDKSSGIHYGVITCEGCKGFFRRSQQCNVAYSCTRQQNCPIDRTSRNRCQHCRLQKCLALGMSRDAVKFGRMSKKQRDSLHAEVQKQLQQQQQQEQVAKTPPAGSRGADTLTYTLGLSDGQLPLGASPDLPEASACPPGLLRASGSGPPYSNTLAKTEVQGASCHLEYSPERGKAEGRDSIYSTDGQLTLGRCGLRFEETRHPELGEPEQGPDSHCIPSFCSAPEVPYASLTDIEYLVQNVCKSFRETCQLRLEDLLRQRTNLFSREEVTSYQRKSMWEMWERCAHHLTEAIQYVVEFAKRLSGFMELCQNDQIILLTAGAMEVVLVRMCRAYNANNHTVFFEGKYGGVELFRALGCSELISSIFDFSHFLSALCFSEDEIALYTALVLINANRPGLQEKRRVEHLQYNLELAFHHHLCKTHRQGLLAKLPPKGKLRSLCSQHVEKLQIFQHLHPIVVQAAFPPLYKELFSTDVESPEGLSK

The assay addresses Nuclear receptor ROR-gamma (Mus musculus) (UniProt P51450). Put plainly: qHTS for inhibitors of ROR gamma transcriptional activity. Also: nearly all actives have a fitted effect of over 60% in size. The conditions noted are these: Drosophila S2 Gal4-RORgamma UAS-luciferase reporter, 20 h; series mostly up to 53.6 µM; activity change, negative = inhibition: at the top concentration. The method in brief:
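Stably transfected Drosophila Schneider cells are the test system, with ROR gamma fused to Gal4 and luciferase under UAS control; luminescence is read after 20 hr of 700 uM copper sulfate induction at ambient temperature.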
Consider `Cc1ccc(NC(=O)c2ccn(C(=O)Nc3ccccc3)n2)c(C)c1`, for which the “activity change, negative = inhibition” value is 4.67%.
As to `CC1(C)OC2CC3C4CCC5=CC(=O)CCC5(C)C4(F)C(O)CC3(C)[C@]2(C(=O)CCl)O1` (stereo partly drawn), the Potency is 10 µM (active).
Take `COCCNC(=S)Nc1cc(S(=O)(=O)N2CCOCC2)ccc1N1CCCCC1`: the Potency was 0.891 µM (active).
On to `CC(C(=O)N1CCN(c2ccccc2F)CC1)c1ccc([N+](=O)[O-])cc1` (stereo not drawn), for which the “activity change, negative = inhibition” value is 32.2%.
With `Cc1nn(-c2ccccc2)c2c1c(C)c(CCC(=O)NCC1CCCO1)c(=O)n2C` (stereo not drawn), the “activity change, negative = inhibition” value is -11.4%.
With `Cn1c(=O)c2ccccc2n(CC(=O)Nc2ccc3c(c2)OCCO3)c1=O`, the “activity change, negative = inhibition” value was 38.8%.
`CC1CN(C(=S)Nc2ccccc2F)CC(C)O1` (stereo not drawn): the “activity change, negative = inhibition” value was 13%.
In the case of `COc1cc(/C=N/n2c(C)n[nH]c2=S)ccc1OCc1ccccc1`, the Potency is 6.31 µM (active).
As to `Cc1cccc(C(=O)OCC(=O)NCC(C)C)c1O`, the “activity change, negative = inhibition” value is 39%.
The same measure, in the same setting: for `Cc1ccccc1N1CC(C(=O)Nc2ccc3c(c2)OCO3)CC1=O` (stereo not drawn) the value was 19.2%; for `Nc1ccccc1Sc1ccc(C(F)(F)F)cc1[N+](=O)[O-]`, 3.1%; for `CCOC(=O)Nc1sc(C(=O)N(C)C)c(C)c1C(=O)OCC`, 18.3%.
On to `C=CCNC(=S)N/N=C/c1ccc(C)s1`, for which the “activity change, negative = inhibition” value was -12.6%.
For `Cc1ccc2[nH]c(=O)c(CC(=O)O)c(-c3ccccc3)c2c1`, the “activity change, negative = inhibition” value is -2.08%.
For the compound `Cc1ccc(SCc2c(C(=O)N/N=C/C3CC=CCC3)nnn2-c2nonc2N)cc1` (stereo not drawn), the “activity change, negative = inhibition” value was -43.2%.
On to `CC(=O)c1cc(CN2CCC(C(=O)Nc3cccc(-c4cscn4)c3)CC2)cs1`, for which the “activity change, negative = inhibition” value was 0%.
As for `CC(C)Cn1cnc2c1c(=O)n(CC(=O)NN)c(=O)n2Cc1ccccc1`, the “activity change, negative = inhibition” value is 19.2%.
On the same count and under the same terms, the figure for `Cc1nc(-c2ccc(F)cc2)c(CC(=O)N2CCN(S(=O)(=O)c3ccc(F)cc3)CC2)s1` is 33.3%.
For the compound `O=C(Nc1nc2ccc([N+](=O)[O-])cc2s1)c1ccncc1`, the “activity change, negative = inhibition” value was 13%.
On the same count and under the same terms, the figure for `COc1cccc(CNS(=O)(=O)c2ccc3c(c2)N(C(C)=O)CCS3)c1` is 29.6%; for `COc1ccc(C(=O)Nc2ccccc2C(=O)N2CCN(c3ccccc3)CC2)cc1` it is 13%; for `CCOC(=O)N1CC=C2C(C#N)=C(N)C(C#N)(C#N)[C@H](c3cccs3)[C@H]2C1` it is -18.5%.
As for `CC1CCCCN1C(=S)NCc1ccccc1` (stereo not drawn), the “activity change, negative = inhibition” value is -121%.
For `CCOC(=O)N1CCN(C(=O)c2ccc3c(=O)n(CCc4ccc(OC)c(OC)c4)c(=O)[nH]c3c2)CC1`, the “activity change, negative = inhibition” value was 23.1%.
Consider `O=C1N=C(N2CCc3ccccc3C2)S/C1=C\c1ccc(O)cc1`, for which the Potency was 1.12 µM (active).
Consider `Cc1cccc2[nH]c(CN(C)C(=O)C3CCC(=O)N(CCc4ccccc4)C3)nc12` (stereo not drawn), for which the “activity change, negative = inhibition” value is -19.4%.
In the case of `O=C(Nc1ccc(Cl)cn1)c1ccc2c(c1)OCCO2`, the Potency is 8.91 µM (active).
Take `COc1cccc(NC(=O)N2CCCC2C(=O)NC2CCCCC2)c1` (stereo not drawn): the “activity change, negative = inhibition” value is -5.05%.
Take `COc1ccc(-c2n[nH]c(C)c2-c2ccccc2OC)c(O)c1`: the Potency was 8.91 µM (active).
As for `CCOc1cccc(-n2nnnc2-c2ccc(OC)cc2)c1`, the “activity change, negative = inhibition” value was 35.9%.
For `CCOC(=O)c1cc(C)nc(S(C)(=O)=O)c1C#N`, the Potency was 8.91 µM (active).
Turning to `CN(C)CCSc1nc(N)c2c3c(sc2n1)COC(C)(C)C3`, the “activity change, negative = inhibition” value was -36.3%.
Take `CN(c1ccccc1)S(=O)(=O)c1cc(C(=O)OCC(=O)N2CCN(C(=O)c3ccco3)CC2)ccc1Cl`: the “activity change, negative = inhibition” value was 11.3%.
In the case of `COc1ccccc1OCC(O)CN1CCOCC1` (stereo not drawn), the “activity change, negative = inhibition” value was 6%.
In the case of `CCOC(=O)CNC(=O)CSc1nnc(-c2cccc(OC)c2)n1CC`, the “activity change, negative = inhibition” value is -4.98%.
Regarding `COc1cc(CC(=O)N2CCC(n3nccc3NC(=O)C3CC3)CC2)cc(OC)c1OC`, the “activity change, negative = inhibition” value was -6.83%.
Consider `CC(C)[C@@H](C(=O)O)N(Cc1cccc(CN([C@H](C(=O)O)C(C)C)S(C)(=O)=O)c1)S(C)(=O)=O`, for which the “activity change, negative = inhibition” value was 0.567%.
On the same count and under the same terms, the figure for `COc1ccc(S(=O)(=O)N2CCOCC2)cc1C(=O)Nc1nc2ccccc2s1` is -12.9%; for `O=C(COC(=O)c1ccc(N2CCCC2=O)cc1)c1ccc(OC(F)F)cc1` it is 44.5%; for `O=C(O)/C=C/C(=O)Nc1ccc(F)cc1F` it is 10.8%.
Same read-out and setting: for `Oc1ccccc1CN1CCN(C(c2ccccc2)c2ccccc2)CC1` the value was 20%; for `Cc1ccc(SCc2c(C(=O)N/N=C/c3cccnc3)nnn2-c2nonc2N)cc1`, 27.5%; for `COc1ccc(Nc2nnc(C)c3ccccc23)cc1`, 29.9%.
In the case of `COc1ccc(-c2nc(SCC(=O)N3CCCC3)n[nH]2)cc1`, the “activity change, negative = inhibition” value was 29.5%.
For the compound `Oc1c(C(c2ccccn2)N2CCOCC2)ccc2cccnc12` (stereo not drawn), the Potency is 1.26 µM (active).
Same read-out and setting: for `COc1ccc(C(=O)NC(=S)NNC(=O)CCc2ccccc2)cc1` the value was 4.47 µM (active).
Turning to `CC(C)CC(NC(=O)C1CCCN1C(=O)[C@@H](C)NC(=O)OCc1ccccc1)C(=O)NCC(N)=O` (stereo partly drawn) (Cbz-[dA][ξP][ξL]G-NH2), the “activity change, negative = inhibition” value was -8.88%.
On to `COc1ccc(NC(=O)c2cccc3c2C(=O)N(CC2CCCO2)C3)cc1OC` (stereo not drawn), for which the “activity change, negative = inhibition” value was -8.76%.
For `COCCN(CCOC)S(=O)(=O)c1ccc(/C(O)=C(\C#N)c2nc3ccccc3[nH]2)cc1`, the Potency is 12.6 µM (active).
Take `COc1cc(C(=O)Nn2c(CC(C)C)nc3ccccc3c2=O)cc(OC)c1OC`: the activity change, negative = inhibition was -37% [at 1.91 µM].
On the same count and under the same terms, the figure for `C=CCN1CN(S(=O)(=O)c2ccc(OC)cc2)c2nc3ccccc3nc21` is 14.6%.
As for `Cc1ccccc1NC(=S)Nc1cccc([N+](=O)[O-])c1`, the “activity change, negative = inhibition” value is -34%.
As to `Cc1ccnc(NC(=O)c2ccoc2C)c1`, the “activity change, negative = inhibition” value is -20.2%.
As for `Cc1c(CN2CC[C@@H](N3CCN(c4ccccn4)CC3)[C@H](O)C2)[nH]c2ccc(F)cc12`, the “activity change, negative = inhibition” value was 10.1%.
For the compound `Cc1ccc(-c2cc(C(=O)NN)n[nH]2)o1`, the “activity change, negative = inhibition” value was -32.5%.
Turning to `COc1cccc(CCNC(=O)c2cccc(NC(=O)C3=C(C)OCCS3)c2)c1`, the “activity change, negative = inhibition” value is 36.7%.
`COc1ccccc1-c1cnn2c(N3CCOCC3)cc(C)nc12`: the “activity change, negative = inhibition” value was 1.17%.
Regarding `Cc1cccc(C)c1NC1=NC(=S)N(c2ccc(N(C)C)cc2)C1(C)C`, the Potency was 14.1 µM (active).
For the compound `COc1ccc(Cc2nnc(N/N=C/c3ccccc3O)[nH]c2=O)cc1OC`, the Potency was 3.98 µM (active).
For the compound `CC(C)c1cc(C(=O)N/N=C/C(Br)=C/c2ccccc2)n[nH]1`, the “activity change, negative = inhibition” value is -8.97%.
For `CC(C)c1ccc(S(=O)(=O)N2CCN(C(=O)c3ccc(N4CCCC4)c([N+](=O)[O-])c3)CC2)cc1`, the “activity change, negative = inhibition” value was -24.3%.
As for `C=CCn1c(=S)sc2c(=O)[nH]c(C)nc21`, the “activity change, negative = inhibition” value was 6.04%.
Take `COc1ccc(NC(=O)N2CCC(Cc3ccccc3)CC2)cc1`: the “activity change, negative = inhibition” value is 23.2%.
